We go through seven molecules from PubChem BioAssay (NCI).

Compounds without any hit were thinned out: in the full panel of roughly 83,000, 20% have a hit.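 Note: values are percent growth. 100 is the growth of untreated cells, values between 100 and 0 indicate rising inhibition; between -100 and 0 indicates cell death.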 A number with no mark means an inactive call. The source made the active and inactive calls. Rule for the calls: active = growth percent below 10; inactive = the rest.

Holding throughout (test): NCI-60 one-dose screen, 48 h (100 = growth as untreated, 0 = no growth, -100 = all killed)
Common to all, as to conditions: 10 µM unless noted

Experiment [1] has as its system NCI-H23 lung.
In experiment [2] the test system is NCI-H226 lung.
In experiment [3] the test system is NCI-H322M lung.
Experiment [4] relates to HOP-62 NSCLC.
Experiment [5] deals with NCI-H460 lung.
The test system of experiment [6] is HOP-92 NSCLC.
For experiment [7], the system named is NCI-H522 lung.
Experiment [8] has as its system A549/ATCC NSCLC.
In experiment [9] the test system is 786-0 renal.
Experiment [10] deals with COLO 205 colon.
Experiment [11] concerns DU-145 prostate.
Experiment [12] concerns K-562 leukemia.
The subject of experiment [13] is MALME-3M melanoma.
In experiment [14] the test system is MDA-MB-231 breast.
Experiment [15] has as its system RXF 393 renal.
The subject of experiment [16] is SF-268 CNS.
In experiment [17] the test system is SF-295 CNS.
In experiment [18] the test system is SF-539 CNS.
Experiment [19] concerns UACC-257 melanoma.
Experiment [20] relates to M14 melanoma.

With `C=C(C)C1CCC2(C(=O)O)CCC3(C)C(CCC4C5(C)CCC(O)C(C)(C)C5CCC43C)C12` (stereo not given), the growth in [1] was -50.3% (active); in experiment [2] it was 33.2%; in experiment [3], 6.5% (active); in experiment [4], -59.1% (active); in experiment [5] it was -22.5% (active); in experiment [6] it was -26.2% (active). Also, the growth is 1.49% (active) in experiment [7]; -53.5% (active) in [8]; -66.5% (active) in experiment [9]; -45.3% (active) in experiment [10]; -55.5% (active) in experiment [11]; -34.1% (active) in experiment [12]. The growth was -17.4% (active) in experiment [13]; -8.05% (active) in experiment [14]; -68.8% (active) in experiment [15]; 16.3% in experiment [16]; -14.8% (active) in [17]; -54.1% (active) in [18]. Further, the growth was -17.2% (active) in [19] and -49.9% (active) in experiment [20].
Turning to `O=[N+]([O-])c1cc(F)c2cccnc2c1O`, the growth is 87.8% in experiment [1]; 102% in [2]; 100% in [3]; 97.1% in experiment [4]; 92.1% in experiment [5]; 104% in experiment [6]. The growth is 60.8% in experiment [7]; 105% in experiment [8]; 102% in experiment [9]; 104% in experiment [10]; 121% in experiment [11]; 109% in [12]. Besides, the growth in experiment [13] is 103%; in experiment [14] it was 99.5%; in experiment [15], 148%; in experiment [16] it was 106%; in [17], 110%; in [18], 91%. The figures for the growth in experiment [19] and in experiment [20] were 115% and 88.5%, respectively.
As for `COC(=O)C(C)NC1=C(Cl)C(=O)C(NC(C)C(=O)OC)=C(Cl)C1=O` (stereo not given), the growth in [1] was 101%; in experiment [2] it was 100%; in [3], 101%; in [4], 98.7%; in experiment [5], 95.9%; in [6] it was 101%. Also, the growth in experiment [7] is 78.2%; in [8], 98.9%; in experiment [9] it was 105%; in experiment [10] it was 99.5%; in [11], 101%; in experiment [12], 109%. Moreover, the growth in [13] is 72.2%; in experiment [14], 94.6%; in experiment [15], 101%; in [16], 102%; in experiment [17] it was 99%; in [18], 107%. Besides, the growth was 86.4% in experiment [19] and 103% in experiment [20].
For `COc1ccc2[nH]c(C(=O)OCc3ccc4c(Br)cc(Br)c(O)c4n3)cc2c1`, the growth was -62.4% (active) in experiment [1]; -64.7% (active) in experiment [2]; 43.1% in [3]; 7.47% (active) in experiment [4]; -75.1% (active) in [5]; -59.8% (active) in experiment [6]. Besides, the growth in [7] was -68% (active); in [8], -10.2% (active); in [9] it was -81.8% (active); in experiment [10], -80.2% (active); in [11] it was -94.6% (active); in [12], 1.4% (active). Also, the growth was -79.6% (active) in experiment [13]; -73.6% (active) in experiment [14]; -89.2% (active) in [15]; -70.8% (active) in experiment [16]; 72.3% in experiment [17]; -91.9% (active) in experiment [18]. The growth in [19] was -72.8% (active); in [20], -64.1% (active).
Turning to `COc1ccc(C2C3CCc4ccccc4C3=NN2C(=O)c2cc(OC)c(OC)c(OC)c2)cc1O` (stereo not given), the growth is 98% in experiment [1]; 89.1% in [2]; 86.2% in experiment [3]; 92.8% in [4]; 108% in experiment [5]; 84.2% in [6]. Besides, the growth is 81.8% in [7]; 102% in [8]; 106% in experiment [9]; 113% in experiment [10]; 111% in experiment [11]; 52.7% in experiment [12]. Further, the growth in experiment [13] is 77.2%; in experiment [14], 103%; in experiment [15] it was 56.8%; in experiment [16], 105%; in experiment [17], 91.2%; in experiment [18], 101%. Moreover, the growth was 110% in experiment [19] and 101% in experiment [20].
As for `C=C(C)c1ccc(/C=N/NC(N)=S)cc1`, the growth in [1] is 103%; in experiment [2], 86.3%; in experiment [3] it was 111%; in experiment [4], 77.4%; in experiment [5], 99.9%; in experiment [6] it was 131%. The growth in [7] is 103%; in experiment [8] it was 118%; in [9] it was 11.4%; in [10], 120%; in experiment [11] it was 97.6%; in [12], 89%. Further, the growth in experiment [13] was 116%; in [14] it was 96.8%; in [15], 94.6%; in experiment [16], 109%; in [17], 76.5%; in experiment [18], 99.2%. Further, the growth in [19] was 257%; in [20], 87.2%.
Consider `c1ccc2c(Cc3csc4ccccc34)csc2c1`, for which the growth was 84.7% in experiment [1]; 95.1% in experiment [2]; 87.2% in experiment [3]; 83.2% in experiment [4]; 104% in [5]; 77.7% in [6]. The growth in [7] is 65.3%; in [8], 83%; in experiment [9] it was 93.8%; in experiment [10], 83.3%; in experiment [11] it was 110%; in [12], 23.8%. Further, the growth in experiment [13] is 81.9%; in [14], 94.9%; in experiment [15], 83.6%; in [16] it was 104%; in experiment [17] it was 69.2%; in experiment [18], 91.4%. The growth in experiment [19] was 93.5%; in experiment [20], 67.7%.
